# Compound activity from PubChem.
# VDR inhibitor = vitamin D3 receptor (human) inhibition; P11473; VDR-SRC2-3 peptide fluorescence polarization, 2 h; Potency, µM, most hits filed as inhibitors; 0.93% of 400,000 active; AID 504847
#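 After 23 nl compound addition and a short centrifugation, plates sat for 2 hours at ambient temperature; polarization of fluorescence then indicated loss of VDR binding to peptide SRC2-3.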
# Sfp PPTase inh = inhibitors of Bacillus subtilis Sfp phosphopantetheinyl transferase; 3.5% of 310,000 active; Q9F4F7; Biochemical Sfp PPTase activity, qHTS; AID 1490; Potency, µM, most hits filed as inhibitors;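 note: the enzyme is Sfp with the accession as filed and its product quenches rhodamine fluorescence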
#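 Fluorescence-quenching assay with 15 nM Sfp, 5 uM rhodamine-CoA and 12.5 uM BHQ-2-labelled ybbR peptide in pH 7.6 Hepes/MgCl2 buffer. Enzyme was pre-incubated with compound for 15 min at room temperature. Rate was taken from the 30-min fluorescence change (525/598 nm).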
# TrxR1 substrate = rat thioredoxin reductase 1 substrate activity. O89049. purified TrxR1 substrate turnover, NADPH consumption readout. Potency, µM (doses to about 114 µM). 0.01% of 390,000 active; note: nearly all actives have a fitted effect of over 50% in size
# Target sequence (O89049 whole entry, looked up): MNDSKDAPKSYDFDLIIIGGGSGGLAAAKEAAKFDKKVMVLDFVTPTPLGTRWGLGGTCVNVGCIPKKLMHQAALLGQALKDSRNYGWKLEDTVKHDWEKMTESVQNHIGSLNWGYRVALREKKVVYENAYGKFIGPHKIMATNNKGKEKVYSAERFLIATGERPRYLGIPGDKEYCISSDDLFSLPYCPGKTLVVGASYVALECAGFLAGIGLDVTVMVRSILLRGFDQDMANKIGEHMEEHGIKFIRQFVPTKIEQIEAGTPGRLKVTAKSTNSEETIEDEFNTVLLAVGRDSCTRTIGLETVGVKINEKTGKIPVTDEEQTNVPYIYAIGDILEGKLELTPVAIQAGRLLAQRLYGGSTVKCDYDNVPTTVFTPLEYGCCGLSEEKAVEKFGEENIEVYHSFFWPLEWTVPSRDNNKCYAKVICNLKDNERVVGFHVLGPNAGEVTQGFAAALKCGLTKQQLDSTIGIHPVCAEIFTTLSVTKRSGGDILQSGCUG
#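 Rat TrxR1, dispensed at 90 nM, was prereduced with 400 uM NADPH (final) for 5 min at ~22 deg C, then incubated with compound 15 min before 400 uM selenite. A first-read NADPH fluorescence drop versus no-compound background flagged substrates.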
# GLS inhibitor = inhibitors of human glutaminase (GLS). GLS enzymatic activity, qHTS titration. O94925. Potency, µM (highest dose often 45.5 µM), actives largely listed as inhibitors. 0.21% of 410,000 active. AID 624170
#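 Assay buffer: 45 mM KH2PO4 pH 8.2, 0.02% Tween-20. hKGA acts on L-glutamine (1 mM solution added); product glutamate is reported by an oxidase/peroxidase Amplex Red coupling, with fluorescence taken at baseline and 30 min.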
# TrxR1 inh = inhibitors of rat thioredoxin reductase 1; O89049; recombinant rTrxR1, NADPH fluorescence consumption, selenite substrate; Potency, µM (series often up to 114 µM), actives largely listed as inhibitors; 1% of 390,000 active; note: nearly all actives have a fitted effect of over 65% in size
#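 Rat TrxR1 (90 nM in the dispensed reagent) was pre-reduced with 400 uM NADPH for 5 min at room temperature, then incubated with compound for 15 min. After 400 uM selenite was added, NADPH fluorescence (Ex 340/Em 450 nm) was followed for 8 min.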
# GCN5L2 inh = inhibitors of human GCN5L2 histone acetyltransferase; AID 504327; Potency, µM (highest dose often 58.9 µM), actives largely listed as inhibitors; GCN5L2 HAT assay, ThioGlo1 CoA-SH fluorescence; 0.21% of 390,000 active
#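 Enzyme at 20nM final was mixed with library compounds for 15 min at room temperature. Peptide H3(1-25) at 75uM, acetyl-CoA at 70uM and ThioGlo1 at 50uM were then added. Plates were read immediately and after 20 min (Ex340nm/Em540nm).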
# A number is an active result; i = inactive; ? = inconclusive; nt = no result given; ! = repeats disagree; [ ] = remark or other dose. Shown are actives, neighbours in structure and some others; about 3.8% of the full set was active somewhere. Calls come from the whole dose curve; as a rule, active = well fitted curve in the direction sought with a large enough effect; inconclusive = small, poorly fitted or top-dose-only effect, or another doubt; inactive = no such curve, though single readings can be large; an effect the other way counts as inactive or inconclusive.
SMILES,VDR inhibitor,Sfp PPTase inh,TrxR1 substrate,GLS inhibitor,TrxR1 inh,GCN5L2 inh
O=C(O)c1ncn(Cc2ccc(Br)cc2)c1C(=O)O,i,50.1µM,i,i,i,i
CCOC(=O)c1c(-c2ccc(C)cc2)csc1NC(=O)CCN1CC(C)OC(C)C1 (stereo not drawn),i,15.8µM,i,i,i,i
Cc1oc(-c2ccc(F)cc2)cc1-c1nn2c(-c3ccoc3C)nnc2s1,?,40µM,i,i,i,i
c1cncc(CNc2ncnc3ccc(-c4cccnc4)cc23)c1,i,79µM,i,i,i,i
O=[N+]([O-])c1ccccc1/C=C/C=N/n1c(-c2ccccc2F)n[nH]c1=S,i,28µM,i,i,i,i
Clc1ccccc1CN1CCN(CCCc2ccccc2)CC1,?,79µM,i,i,i,i
O=C(Nc1ccccc1)C(Cl)C(=O)c1ccccc1 (stereo not drawn),?,14.1µM,i,i,i,i
Cn1cc(/C=C/C(=O)c2ccccc2)c2ccccc21,i,50.1µM,i,i,i,i
[O-][n+]1onc2c1CCc1c-2nc(-c2ccccc2)n1OCc1ccccc1,i,i,i,i,i,i
O=C(N/N=C/C(Br)=C\c1ccccc1)c1ccc2nc[nH]c2c1,?,50µM,i,i,?,i
COC(=O)c1ccc(NC(=S)N2CCC(C(N)=O)CC2)cc1,i,32µM,i,i,i,i
O=C(N/N=C/c1ccc2ncccc2c1)c1cc(-c2cccs2)nc2ccccc12,i,?,i,i,i,i
Cc1cc(C)c2c(c1)C1(OCCO1)C(=O)N2,i,i,i,i,i,i
Cc1ccc(/C=N/Nc2ccnc3cc(Cl)ccc23)c(C)c1,i,45µM,i,i,i,i
Cc1oc(-c2ccccc2)nc1C(=O)OCC(=O)NC(=O)NCC(C)C,i,i,i,i,i,i
CCOc1cc(CNc2ccc(N3CCOCC3)cc2)cc(Br)c1OCC,i,i,i,13µM,i,i
CC(C)CCNCC(O)CON=C1c2ccccc2-c2ccccc21 (stereo not drawn),i,35µM,i,i,i,i
N#CC1=C2SCN(Cc3ccco3)CN2C(=O)CC1c1c(F)cccc1Cl (stereo not drawn),?,2.8µM,i,i,?,i
Cc1ccc(CS(=O)(=O)c2ncc(Cl)c(C(=O)Nc3nc4ccc(F)cc4s3)n2)cc1,i,nt,i,i,?,i
CN1CCN(c2nnc(-c3cccs3)c3ccccc23)CC1,i,i,i,i,i,i
CCOC(=S)SCC(=O)N1CCc2ccccc2C1C1C(=O)CCCC1=O (stereo not drawn),i,56µM,i,i,i,i
CCNC(=S)N(Cc1cc2cc(C)ccc2[nH]c1=O)C1CCCC1,i,56µM,i,i,i,i
COC(=O)C1=C(C)NC(=O)NC1c1ccc(-c2ccc(F)cc2)o1 (stereo not drawn),?,i,i,i,?,i
CCC(CC)c1nnc(NC(=O)CCS(=O)(=O)Cc2ccccc2)s1,i,63µM,i,i,i,i
Cc1ccc(CC#N)c(-c2c(CC#N)ccc(C)c2C)c1C,nt,nt,nt,i,nt,nt
SMILES,VDR inhibitor,Sfp PPTase inh,TrxR1 substrate,GLS inhibitor,TrxR1 inh,GCN5L2 inh
COc1ccc2c(CNCC(C)c3ccccc3)c(C(=O)O)n(Cc3ccc(F)cc3Cl)c2c1 (stereo not drawn),i,nt,i,i,i,i
O=C(CSc1nnc(-c2ccco2)n1CC1CCCO1)N1CCCCC1 (stereo not drawn),i,i,i,i,i,i
COc1ccc(N2CCN(S(=O)(=O)CCNC(=O)C3CC(=O)N(c4ccccc4)C3)CC2)cc1 (stereo not drawn),i,i,i,i,i,i
CCOc1ccc(NC(=O)CCS(=O)(=O)c2ccc3c(c2)n(C)c(=O)c(=O)n3C)cc1,i,nt,i,i,i,i
O=C(c1ccco1)N1CCN(C(c2ccccc2)c2nnnn2Cc2cccs2)CC1 (stereo not drawn),i,79.4µM,i,i,i,i
COc1ccccc1N=c1sc2ccccc2n1C,i,56µM,i,i,i,i
CCOC(=O)C(C(C)=O)c1c(Br)c(O)c(O)c2c(C(=O)c3ccc(C)cc3)coc12 (stereo not drawn),i,13µM,i,i,?,i
